Results filed as inconclusive are left out. Unmarked numbers belong to inactive results. The call rests on the fitted dose curve; in most records, active means well fitted inhibition curve with a large enough effect; inconclusive means small, poorly fitted or top-dose-only effect; inactive means flat fitted curve, though single readings scatter.
On the % scale 0 is the no-effect control and ±100 the full control effect.

Sequence of Calcium and integrin-binding protein 1 (Homo sapiens) (Q99828 whole entry, looked up): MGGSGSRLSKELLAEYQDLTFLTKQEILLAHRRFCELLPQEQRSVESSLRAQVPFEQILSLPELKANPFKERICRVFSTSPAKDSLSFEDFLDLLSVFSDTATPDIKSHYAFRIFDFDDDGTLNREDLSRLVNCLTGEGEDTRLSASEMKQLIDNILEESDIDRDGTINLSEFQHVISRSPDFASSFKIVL

The experiment addresses Calcium and integrin-binding protein 1 (Homo sapiens) (UniProt Q99828). As to the kind of experiment: Primary qHTS for Identification of Calcium Integrin Binding Protein 1 (CIB1) Competitor (AID 1508620).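 Further: GST tagged CIB1 binding a fluorescein labelled alphaIIb integrin peptide tracer; top concentration of the series differs between compounds.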 The conditions noted are these: CIB1-GST / FITC-alphaIIb peptide fluorescence polarization; series mostly up to 114 µM; activity change, negative = inhibition: at the top concentration. A digest of the protocol: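 Fluorescence polarization competition: CIB1-GST (1 uM final) preincubated with compound 15 min at room temperature, then FITC-labeled alphaIIb peptide (100 nM final) added for another 15 min. Polarization read at Ex 480/Em 540.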
(In qHTS, concentration-response curves come from the screen itself.)
For `CC(C)=C1CC[C@]23CO[C@H](C2)[C@@](O)(C(=O)O)CCC13` (some centres undefined), the “activity change, negative = inhibition” value was -0.151%.
The value for `OCCCCC#Cc1cncc(OC[C@@H]2CCN2)c1` was 1.94%; that for `Oc1ccc2c3c1O[C@H]1[C@H](N(CCCl)CCCl)CC[C@@]4(O)[C@@H](C2)N(CC2CC2)CC[C@]314` was -6.34% [at 30.2 µM]; that for `COc1cc(CCNCc2ccccc2O)c(OC)cc1C#N` was 2.02%.
In the case of `Cc1cccc(NC(=O)N[C@@H]2N=C(c3ccccc3)c3ccccc3N(C)C2=O)c1` it was -1.3%.
As for `CC(C)[C@@H](CN1CC[C@@](C)(c2cccc(O)c2)[C@@H](C)C1)NC(=O)[C@H]1Cc2ccc(O)cc2CN1`, the “activity change, negative = inhibition” value was -5.74%.
The value for `CC1=C2C[C@H]3[C@@H](CC=C4C[C@@H](O)CC[C@@]43C)[C@@H]2CC[C@]12O[C@@H]1C[C@H](C)CN[C@H]1[C@H]2C` was -4.25%.
The value for `Cc1cn(C[C@H](N)C(=O)O)c(=O)n(Cc2cc(-c3ccccc3)sc2C(=O)O)c1=O` was -2%.
In the case of `CCCSP(=O)(OCC)SCCC` it was 6.83% [at 228 µM]; in that of `CC(C)(C)c1cc(C(C)(C)C)c2c(c1)C(O)(C(F)(F)F)C(=O)O2` (centres undefined), -13.3%.
As to `CCN1C[C@]2(COC)[C@H](O)C[C@H](OC)[C@]34[C@@H]5C[C@]6(O)[C@H](OC(=O)c7ccccc7)[C@@H]5[C@@](O)([C@H]([C@H](OC)[C@H]23)[C@@H]14)[C@@H](O)[C@@H]6OC`, the “activity change, negative = inhibition” value is -2.87% [at 57.7 µM].
In the case of `Cn1ncnc1COc1nn2c(-c3c(F)cccc3F)nnc2cc1C1CCC1` it was 0.97%; in that of `CCc1c(C(=O)C(N)=O)c2c(OCC(=O)OC)cccc2n1Cc1ccccc1`, 6.74%.
`CCN1C[C@]2(OC(=O)c3ccccc3NC(C)=O)CC[C@H](OC)[C@@]34[C@@H]2C[C@@H]([C@@H]13)[C@@]1(O)C[C@H](OC)[C@H]2C[C@@H]4[C@]1(O)[C@H]2OC`: the “activity change, negative = inhibition” value is 0.392%.

These data come from PubChem BioAssay (NCATS).
